Measurements as given in PMC7862700, “An all-to-all approach to the identification of sequence-specific readers for epigenetic DNA modifications on cytosine”.

What was measured:
Assay in all cases: DAPPL (digital affinity profiling via proximity ligation, sequencing); 10 mM Tris-HCl pH 7.5, 50 mM NaCl, 1 mM DTT, 4% glycerol, room temperature, 30 min; GST-TFs on glutathione beads, 16-mer random dsDNA library, 0.1% formaldehyde crosslink after washing; high values mean tight binding
FLI1 = molecular target: T1, FLI1 (Homo sapiens, UniProt Q01543 1-452); settings: protein: recombinant; tags: N-terminal GST; dsDNA, one strand shown
T1 sequence: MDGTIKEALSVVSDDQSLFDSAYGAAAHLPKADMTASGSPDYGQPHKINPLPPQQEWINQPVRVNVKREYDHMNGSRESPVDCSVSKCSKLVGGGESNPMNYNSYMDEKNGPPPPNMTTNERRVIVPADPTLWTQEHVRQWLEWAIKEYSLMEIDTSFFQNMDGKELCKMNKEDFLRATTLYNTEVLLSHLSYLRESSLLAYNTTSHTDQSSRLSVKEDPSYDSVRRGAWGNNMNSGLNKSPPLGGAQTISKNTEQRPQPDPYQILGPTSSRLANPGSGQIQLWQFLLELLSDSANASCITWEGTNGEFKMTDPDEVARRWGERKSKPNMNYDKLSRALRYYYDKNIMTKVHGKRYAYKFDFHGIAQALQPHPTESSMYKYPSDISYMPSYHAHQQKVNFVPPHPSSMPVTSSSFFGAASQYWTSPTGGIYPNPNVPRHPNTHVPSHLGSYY
Outline: (§1)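 After expression in yeast as GST fusions, human transcription factors were bound to glutathione beads, DNA-barcoded and mixed with a tag-only sample. The pools were incubated with 200 nmole of a 16-mer random double-stranded DNA library in Tris/NaCl/DTT/glycerol buffer (30 min, room temperature), washed and crosslinked with 0.1% formaldehyde. Proximity ligation with BsaI/T4 ligase ran for 1 h at 37 °C, before PCR amplification and sequencing on an Illumina NextSeq500. Binding signal is a hexamer's read frequency for a factor divided by its frequency for the tag-only sample.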

ELK1 = molecular target: T2, ELK1 (Homo sapiens, UniProt P19419 1-428); settings: protein: recombinant; tags: N-terminal GST; dsDNA, one strand shown
T2 sequence: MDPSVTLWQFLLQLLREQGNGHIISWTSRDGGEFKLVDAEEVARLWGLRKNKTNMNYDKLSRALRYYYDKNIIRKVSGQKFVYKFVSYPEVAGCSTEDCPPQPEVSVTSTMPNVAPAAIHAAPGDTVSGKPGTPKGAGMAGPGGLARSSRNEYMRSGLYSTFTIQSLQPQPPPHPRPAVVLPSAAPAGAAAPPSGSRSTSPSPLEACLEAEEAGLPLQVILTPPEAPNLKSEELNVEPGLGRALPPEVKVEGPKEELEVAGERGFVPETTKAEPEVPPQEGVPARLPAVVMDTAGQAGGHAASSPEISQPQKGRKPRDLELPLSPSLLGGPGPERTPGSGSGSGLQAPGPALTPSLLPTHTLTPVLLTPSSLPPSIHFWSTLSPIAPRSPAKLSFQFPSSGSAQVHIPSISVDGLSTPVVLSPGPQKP
Outline: as §1

GABPA = molecular target: T3, GABPA (Homo sapiens, UniProt Q06546 1-454); settings: protein: recombinant; tags: N-terminal GST; dsDNA, one strand shown
T3 sequence: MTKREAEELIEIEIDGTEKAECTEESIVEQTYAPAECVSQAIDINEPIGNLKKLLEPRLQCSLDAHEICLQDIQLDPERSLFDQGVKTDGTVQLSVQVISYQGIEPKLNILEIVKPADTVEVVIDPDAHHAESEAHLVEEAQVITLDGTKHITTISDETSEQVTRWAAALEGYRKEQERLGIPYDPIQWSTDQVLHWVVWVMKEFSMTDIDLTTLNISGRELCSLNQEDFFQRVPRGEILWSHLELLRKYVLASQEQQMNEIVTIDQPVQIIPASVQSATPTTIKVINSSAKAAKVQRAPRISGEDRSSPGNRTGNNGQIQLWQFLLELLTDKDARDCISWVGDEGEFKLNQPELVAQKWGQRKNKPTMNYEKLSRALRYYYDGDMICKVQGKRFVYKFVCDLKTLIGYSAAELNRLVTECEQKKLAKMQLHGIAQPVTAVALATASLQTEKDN
Outline: as §1

ERG = molecular target: T4, ERG (Homo sapiens, UniProt P11308 1-479); settings: protein: recombinant; tags: N-terminal GST; dsDNA, one strand shown
T4 sequence: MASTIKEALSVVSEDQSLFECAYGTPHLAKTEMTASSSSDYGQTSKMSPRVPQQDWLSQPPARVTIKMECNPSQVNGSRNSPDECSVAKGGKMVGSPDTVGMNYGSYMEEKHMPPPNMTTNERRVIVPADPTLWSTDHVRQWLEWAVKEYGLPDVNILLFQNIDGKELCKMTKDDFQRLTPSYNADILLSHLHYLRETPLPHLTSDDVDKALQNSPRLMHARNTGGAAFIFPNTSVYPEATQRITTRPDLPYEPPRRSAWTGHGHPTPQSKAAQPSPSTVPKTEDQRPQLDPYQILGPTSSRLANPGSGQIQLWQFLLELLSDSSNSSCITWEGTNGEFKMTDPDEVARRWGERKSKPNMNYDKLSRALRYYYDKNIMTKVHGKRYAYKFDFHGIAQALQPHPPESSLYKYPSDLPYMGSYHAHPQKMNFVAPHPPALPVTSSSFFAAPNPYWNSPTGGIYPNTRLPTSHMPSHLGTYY
Outline: as §1

ELF1 = ELF1 (Homo sapiens, UniProt P32519 1-619); settings: protein: recombinant; tags: N-terminal GST; dsDNA, one strand shown
Sequence of ELF1 (P32519 whole entry): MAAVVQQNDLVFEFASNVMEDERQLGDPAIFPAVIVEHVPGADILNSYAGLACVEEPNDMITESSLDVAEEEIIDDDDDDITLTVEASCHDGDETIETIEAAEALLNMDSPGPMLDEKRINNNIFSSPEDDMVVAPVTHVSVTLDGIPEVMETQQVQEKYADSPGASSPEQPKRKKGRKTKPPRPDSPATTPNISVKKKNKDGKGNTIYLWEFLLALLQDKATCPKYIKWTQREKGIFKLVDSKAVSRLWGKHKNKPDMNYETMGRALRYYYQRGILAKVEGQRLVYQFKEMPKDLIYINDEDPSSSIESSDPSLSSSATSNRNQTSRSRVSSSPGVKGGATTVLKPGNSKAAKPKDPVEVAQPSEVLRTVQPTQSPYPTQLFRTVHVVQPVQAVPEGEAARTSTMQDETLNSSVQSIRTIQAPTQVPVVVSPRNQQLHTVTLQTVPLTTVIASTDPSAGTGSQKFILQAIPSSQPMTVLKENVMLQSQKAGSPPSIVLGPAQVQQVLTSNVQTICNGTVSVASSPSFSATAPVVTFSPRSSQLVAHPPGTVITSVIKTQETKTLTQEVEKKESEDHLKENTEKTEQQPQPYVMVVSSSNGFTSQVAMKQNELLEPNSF
Outline: as §1

SPI1 = SPI1 (Homo sapiens, UniProt P17947 1-270); settings: protein: recombinant; tags: N-terminal GST; dsDNA, one strand shown
Outline: as §1

SPIB = SPIB (Homo sapiens, UniProt Q01892 1-262); settings: protein: recombinant; tags: N-terminal GST; dsDNA, one strand shown
Sequence of SPIB (Q01892 whole entry): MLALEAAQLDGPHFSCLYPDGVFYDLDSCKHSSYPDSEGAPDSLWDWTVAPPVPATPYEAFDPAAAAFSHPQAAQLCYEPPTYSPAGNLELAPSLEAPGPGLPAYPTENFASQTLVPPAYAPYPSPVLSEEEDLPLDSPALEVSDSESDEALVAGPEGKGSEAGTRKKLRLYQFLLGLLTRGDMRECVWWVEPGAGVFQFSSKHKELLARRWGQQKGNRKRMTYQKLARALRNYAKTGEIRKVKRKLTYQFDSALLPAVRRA
Outline: as §1

ELK3 = molecular target: T5, ELK3 (Homo sapiens, UniProt P41970 1-407); settings: protein: recombinant; tags: N-terminal GST; dsDNA, one strand shown
T5 sequence: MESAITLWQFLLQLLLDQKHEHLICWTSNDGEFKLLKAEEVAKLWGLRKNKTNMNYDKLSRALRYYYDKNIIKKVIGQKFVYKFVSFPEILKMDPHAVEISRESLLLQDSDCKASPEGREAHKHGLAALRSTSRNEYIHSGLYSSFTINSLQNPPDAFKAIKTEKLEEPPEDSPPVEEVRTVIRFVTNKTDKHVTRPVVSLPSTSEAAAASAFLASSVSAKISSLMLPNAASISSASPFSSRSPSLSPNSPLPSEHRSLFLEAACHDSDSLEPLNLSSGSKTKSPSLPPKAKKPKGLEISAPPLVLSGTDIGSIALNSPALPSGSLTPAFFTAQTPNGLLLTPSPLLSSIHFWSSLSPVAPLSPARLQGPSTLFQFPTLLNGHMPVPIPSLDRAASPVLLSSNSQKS
Outline: as §1

FEV = molecular target: T6, FEV (Homo sapiens, UniProt Q99581 1-238); settings: protein: recombinant; tags: N-terminal GST; dsDNA, one strand shown
T6 sequence: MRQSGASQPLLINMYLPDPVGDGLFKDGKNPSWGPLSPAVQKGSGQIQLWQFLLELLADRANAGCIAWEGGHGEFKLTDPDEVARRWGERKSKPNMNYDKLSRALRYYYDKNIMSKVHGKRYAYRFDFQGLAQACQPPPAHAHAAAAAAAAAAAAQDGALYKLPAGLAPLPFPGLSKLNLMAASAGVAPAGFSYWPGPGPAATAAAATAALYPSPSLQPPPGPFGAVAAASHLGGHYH
Outline: as §1

ETV5 = ETV5 (Homo sapiens, UniProt P41161 1-510); settings: protein: recombinant; tags: N-terminal GST; dsDNA, one strand shown
Sequence of ETV5 (P41161 whole entry): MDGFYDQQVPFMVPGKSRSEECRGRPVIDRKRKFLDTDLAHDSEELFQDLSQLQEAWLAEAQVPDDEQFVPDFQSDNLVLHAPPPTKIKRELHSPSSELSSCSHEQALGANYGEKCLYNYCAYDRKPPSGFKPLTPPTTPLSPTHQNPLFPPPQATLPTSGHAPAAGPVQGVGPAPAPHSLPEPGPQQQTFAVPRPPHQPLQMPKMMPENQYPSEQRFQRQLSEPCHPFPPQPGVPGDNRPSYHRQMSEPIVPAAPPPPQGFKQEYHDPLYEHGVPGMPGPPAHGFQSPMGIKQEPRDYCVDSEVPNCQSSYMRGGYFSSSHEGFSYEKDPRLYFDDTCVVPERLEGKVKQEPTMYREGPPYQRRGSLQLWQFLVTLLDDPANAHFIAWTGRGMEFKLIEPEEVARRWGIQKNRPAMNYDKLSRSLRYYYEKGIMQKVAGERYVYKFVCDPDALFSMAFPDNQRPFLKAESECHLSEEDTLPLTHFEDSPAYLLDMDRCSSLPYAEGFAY
Outline: as §1

HSF1 = HSF1 (Homo sapiens, UniProt Q00613 1-529); settings: protein: recombinant; tags: N-terminal GST; chain copies: 3; dsDNA, one strand shown
Sequence of HSF1 (Q00613 whole entry): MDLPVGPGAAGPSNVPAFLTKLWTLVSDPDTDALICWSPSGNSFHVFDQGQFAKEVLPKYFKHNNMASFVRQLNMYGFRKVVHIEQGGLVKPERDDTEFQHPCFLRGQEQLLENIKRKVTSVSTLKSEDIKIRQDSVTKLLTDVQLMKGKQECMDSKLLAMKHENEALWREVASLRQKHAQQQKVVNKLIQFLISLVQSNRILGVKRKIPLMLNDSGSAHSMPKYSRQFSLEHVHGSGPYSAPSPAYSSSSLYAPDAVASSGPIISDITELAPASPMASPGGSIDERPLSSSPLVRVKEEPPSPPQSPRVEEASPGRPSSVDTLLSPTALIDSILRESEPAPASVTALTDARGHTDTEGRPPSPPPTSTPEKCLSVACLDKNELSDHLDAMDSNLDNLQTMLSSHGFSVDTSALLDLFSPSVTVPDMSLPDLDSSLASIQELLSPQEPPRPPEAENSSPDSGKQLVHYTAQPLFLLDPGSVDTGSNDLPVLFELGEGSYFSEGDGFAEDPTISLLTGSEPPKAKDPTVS
Outline: as §1

SPIC = molecular target: T7, SPIC (Homo sapiens, UniProt Q8N5J4 1-248); settings: protein: recombinant; tags: N-terminal GST; dsDNA, one strand shown
T7 sequence: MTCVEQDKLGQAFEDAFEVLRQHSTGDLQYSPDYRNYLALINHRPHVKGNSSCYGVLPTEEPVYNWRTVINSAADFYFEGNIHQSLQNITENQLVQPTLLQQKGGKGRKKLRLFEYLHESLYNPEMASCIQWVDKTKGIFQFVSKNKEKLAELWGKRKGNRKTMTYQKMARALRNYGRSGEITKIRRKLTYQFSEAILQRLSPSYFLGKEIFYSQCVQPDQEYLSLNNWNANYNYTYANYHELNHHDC
Outline: as §1

ELF4 = ELF4 (Homo sapiens, UniProt Q99607 1-663); settings: protein: recombinant; tags: N-terminal GST; dsDNA, one strand shown
Sequence of ELF4 (Q99607 whole entry): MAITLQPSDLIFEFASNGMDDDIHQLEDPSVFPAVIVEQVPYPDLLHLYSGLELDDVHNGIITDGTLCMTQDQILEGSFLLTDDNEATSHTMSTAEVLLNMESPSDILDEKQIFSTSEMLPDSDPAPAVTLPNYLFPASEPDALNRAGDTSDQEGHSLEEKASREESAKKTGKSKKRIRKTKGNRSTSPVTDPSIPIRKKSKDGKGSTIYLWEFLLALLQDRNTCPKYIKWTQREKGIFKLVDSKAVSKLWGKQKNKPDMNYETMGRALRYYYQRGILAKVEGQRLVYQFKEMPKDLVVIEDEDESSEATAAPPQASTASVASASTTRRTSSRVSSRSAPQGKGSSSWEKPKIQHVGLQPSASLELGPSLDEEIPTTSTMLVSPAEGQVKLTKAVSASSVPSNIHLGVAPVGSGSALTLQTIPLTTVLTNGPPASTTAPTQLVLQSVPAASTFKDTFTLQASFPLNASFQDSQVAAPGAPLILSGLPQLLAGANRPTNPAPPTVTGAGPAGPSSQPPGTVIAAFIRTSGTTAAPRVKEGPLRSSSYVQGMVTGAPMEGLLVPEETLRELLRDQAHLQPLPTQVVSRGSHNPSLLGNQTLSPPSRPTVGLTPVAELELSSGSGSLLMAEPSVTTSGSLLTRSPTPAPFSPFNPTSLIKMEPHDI
Outline: as §1

ELK4 = molecular target: T8, ELK4 (Homo sapiens, UniProt P28324-2 1-405); settings: protein: recombinant; tags: N-terminal GST; dsDNA, one strand shown
T8 sequence: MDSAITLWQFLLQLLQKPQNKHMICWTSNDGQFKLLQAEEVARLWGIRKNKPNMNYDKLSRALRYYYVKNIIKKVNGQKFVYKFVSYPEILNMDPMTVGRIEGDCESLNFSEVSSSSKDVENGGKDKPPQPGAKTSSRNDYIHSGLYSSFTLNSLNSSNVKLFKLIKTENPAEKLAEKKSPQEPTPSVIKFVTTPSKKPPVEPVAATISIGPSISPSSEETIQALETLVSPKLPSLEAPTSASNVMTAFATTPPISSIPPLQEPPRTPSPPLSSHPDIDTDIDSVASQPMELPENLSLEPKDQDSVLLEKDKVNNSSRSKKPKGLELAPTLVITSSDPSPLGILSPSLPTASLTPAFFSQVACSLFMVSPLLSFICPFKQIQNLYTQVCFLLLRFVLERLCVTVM
Outline: as §1

ELF3 = molecular target: T9, ELF3 (Homo sapiens, UniProt P78545 1-371); settings: protein: recombinant; tags: N-terminal GST; dsDNA, one strand shown
T9 sequence: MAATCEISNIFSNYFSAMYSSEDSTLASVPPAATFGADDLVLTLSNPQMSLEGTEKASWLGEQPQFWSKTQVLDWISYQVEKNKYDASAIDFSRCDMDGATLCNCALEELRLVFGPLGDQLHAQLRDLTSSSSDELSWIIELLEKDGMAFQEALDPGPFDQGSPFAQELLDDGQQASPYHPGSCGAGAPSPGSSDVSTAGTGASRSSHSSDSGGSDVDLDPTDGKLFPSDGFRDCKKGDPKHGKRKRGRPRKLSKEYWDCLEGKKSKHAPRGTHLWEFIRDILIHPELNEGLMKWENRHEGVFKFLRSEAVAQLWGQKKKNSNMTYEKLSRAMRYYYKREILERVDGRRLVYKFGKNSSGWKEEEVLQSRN
Outline: as §1

CRX = CRX (Homo sapiens, UniProt O43186 1-299); settings: protein: recombinant; tags: N-terminal GST; dsDNA, one strand shown
Sequence of CRX (O43186 whole entry): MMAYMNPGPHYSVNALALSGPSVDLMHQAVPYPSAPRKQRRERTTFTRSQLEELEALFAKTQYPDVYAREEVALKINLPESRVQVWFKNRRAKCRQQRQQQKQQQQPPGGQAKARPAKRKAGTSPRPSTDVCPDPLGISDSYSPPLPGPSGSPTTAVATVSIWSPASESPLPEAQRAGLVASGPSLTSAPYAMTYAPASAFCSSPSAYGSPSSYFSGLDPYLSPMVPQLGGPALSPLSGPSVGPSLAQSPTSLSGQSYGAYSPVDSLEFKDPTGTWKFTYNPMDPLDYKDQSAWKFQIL
Outline: as §1

ETV1 = ETV1 (Homo sapiens, UniProt P50549 1-477); settings: protein: recombinant; tags: N-terminal GST; dsDNA, one strand shown
Sequence of ETV1 (P50549 whole entry): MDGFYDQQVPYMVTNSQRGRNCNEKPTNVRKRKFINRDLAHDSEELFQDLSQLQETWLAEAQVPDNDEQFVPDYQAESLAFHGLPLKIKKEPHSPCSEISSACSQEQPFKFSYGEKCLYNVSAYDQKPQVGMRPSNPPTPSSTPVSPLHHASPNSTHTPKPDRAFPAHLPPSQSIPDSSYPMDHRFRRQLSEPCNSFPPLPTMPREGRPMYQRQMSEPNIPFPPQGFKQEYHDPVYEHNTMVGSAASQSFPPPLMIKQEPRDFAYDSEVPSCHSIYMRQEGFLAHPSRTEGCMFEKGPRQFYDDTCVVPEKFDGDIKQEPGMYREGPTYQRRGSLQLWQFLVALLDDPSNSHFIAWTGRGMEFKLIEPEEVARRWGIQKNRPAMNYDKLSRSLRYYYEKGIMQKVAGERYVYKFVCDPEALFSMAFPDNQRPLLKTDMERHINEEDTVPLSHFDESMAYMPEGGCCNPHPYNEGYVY
Outline: as §1

## AGTTCT
FLI1
  binding signal: 1.02 fold enrichment (6-mer frequency, TF over GST control)
ELK1
  binding signal: 1.15 fold enrichment (6-mer frequency, TF over GST control)
GABPA
  binding signal: 1.11 fold enrichment (6-mer frequency, TF over GST control)
ERG
  binding signal: 1.11 fold enrichment (6-mer frequency, TF over GST control)
ELF1
  binding signal: 1.04 fold enrichment (6-mer frequency, TF over GST control)
SPI1
  binding signal: 1.14 fold enrichment (6-mer frequency, TF over GST control)
SPIB
  binding signal: 1.2 fold enrichment (6-mer frequency, TF over GST control)
ELK3
  binding signal: 1.11 fold enrichment (6-mer frequency, TF over GST control)
FEV
  binding signal: 1.1 fold enrichment (6-mer frequency, TF over GST control)
ETV5
  binding signal: 1.12 fold enrichment (6-mer frequency, TF over GST control)
HSF1
  binding signal: 1.92 fold enrichment (6-mer frequency, TF over GST control)
SPIC
  binding signal: 1.1 fold enrichment (6-mer frequency, TF over GST control)
ELF4
  binding signal: 1.13 fold enrichment (6-mer frequency, TF over GST control)
ELK4
  binding signal: 1.2 fold enrichment (6-mer frequency, TF over GST control)
ELF3
  binding signal: 1.17 fold enrichment (6-mer frequency, TF over GST control)
CRX
  binding signal: 1.19 fold enrichment (6-mer frequency, TF over GST control)
ETV1
  binding signal: 1.03 fold enrichment (6-mer frequency, TF over GST control)
